# Results published in PubChem BioAssay (NCI).
# The panel holds about 83,000 compounds, 20% with a hit somewhere; the sample as a whole holds those more often.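 Percent growth is the endpoint: 0 to 100 indicates growth inhibition (40 means 60% inhibition), 0 means no net growth, and negative values indicate cell death.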 Calls of active or inactive are those of the source. How the source made its calls: active means growth percent below 10; inactive means the rest.
# Tested on: HS 578T breast
# Experiment: NCI-60 one-dose screen, 48 h (100 = growth as untreated, 0 = no growth, -100 = all killed)
# Conditions: 10 µM
row,Compound,growth
1,OCCNc1oc(-c2ccccc2)nc1[P+](c1ccccc1)(c1ccccc1)c1ccccc1,-3.9% (active)
2,C/C(=C\c1ccc(O)cc1O)c1ccc2ccc(O)cc2[o+]1,90.2% (inactive)
3,Cc1noc2c(Cc3ccc([N+](=O)[O-])cc3)nn(CC(=O)N/N=C/c3ccc(Cl)cc3)c(=O)c12,10% (inactive)
4,CCOC(=O)CNC(=O)CN(Cc1ccccc1)C(=O)[C@@]1(C)CCC[C@]2(C)[C@H]3CC4C(C(C)C)=C[C@]3(CC[C@H]21)[C@@H]1C(=O)CCC(=O)[C@H]41,52.6% (inactive)
5,O=C(CSc1nnc(-c2c[nH]c3ccccc23)n1-c1ccccc1)c1ccc(Cl)cc1,33.2% (inactive)
6,COc1ccc(-c2cc(C(=O)N=Nc3c(O)[nH]c4ccc(F)cc34)c3ccccc3n2)cc1,74% (inactive)
7,O=C1Nc2ccc(Cl)cc2/C1=C/c1ccc(OCc2ccccn2)cc1,14.8% (inactive)
8,Cc1noc2c(Cc3ccccc3)nn(CC(=O)N/N=C/c3ccc(Cl)cc3)c(=O)c12,4.07% (active)
9,COc1ccc2[nH]c(=O)c(CSc3cccc(N)c3)cc2c1,95% (inactive)
10,COc1ccc(C(=O)/C=C/c2cc(F)cc(C(F)(F)F)c2)cc1S(N)(=O)=O,-25.7% (active)
11,Nc1cc(-c2cccc(C(=O)NCc3ccc4c(c3)OCO4)c2)ccn1,94.4% (inactive)
12,Cc1ccc(/C(N)=N/c2sc(-c3ccccc3)nc2-c2ccccc2)cc1,95% (inactive)
13,CN(C(=O)c1ccc(C(C)(C)C)cc1)c1sc2c(c1C#N)CCC(=O)C2,11.8% (inactive)
